Results on 5 compounds are retold here after PubChem BioAssay.

The nature of assay [1]: A549 cell viability effects, profiling panel, calcein-AM fluorescence, 48 h, basal (AID 1162). Note: test concentration not given here. The settings on record: higher = more signal.
The nature of assay [2]: adipocyte viability effects, profiling panel, cell-based, 3T3-L1 adipocytes, calcein-AM fluorescence, 48 h, basal (AID 1163). Note: test concentration not given here. To be noted: 3T3-L1 adipocytes viability, higher = more signal.
Assay [3] is described as follows: HepG2 cell viability effects, profiling panel, calcein-AM fluorescence, 48 h, basal (AID 1164). Note: test concentration not given here. The settings on record: higher = more signal.
The nature of assay [4]: MM1S cell viability effects, profiling panel, calcein-AM fluorescence, 48 h, basal (AID 1165).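 Note: viability of MM1S multiple myeloma cells under basal unstimulated conditions; test concentration not given here.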 To be noted: higher = more signal.
The nature of assay [5]: basal RPMI8226 viability, no added stimulus, profiling panel, cell-based, calcein-AM fluorescence, 48 h, PK04 Diversity Set (AID 1166).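 Note: cells grown under basal conditions without added stimulus; test concentration not given here.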 To be noted: RPMI8226 myeloma viability, higher = more signal.
Assay [6] in a line: basal HepG2 mitochondrial membrane potential changes, profiling panel, cell-based, JC-1 fluorescence, 24 h, 100 nL compound (AID 1167). Note: test concentration not given here. To be noted: higher = more signal.
A short description of assay [7]: basal 3T3-L1 adipocyte mitochondrial potential changes, profiling panel, cell-based, JC-1 fluorescence, 3T3-L1 adipocytes, 24 h, 100 nL compound (AID 1168). Note: test concentration not given here. The settings on record: JC-1 mitochondrial fluorescence, higher = more signal, called active from +8 up or from −8 down.
A short description of assay [8]: basal RPMI8226 mitochondrial membrane potential changes, profiling panel, cell-based, JC-1 fluorescence, 24 h, 100 nL compound (AID 1169). Note: test concentration not given here. The settings on record: RPMI8226 myeloma, JC-1 mitochondrial potential fluorescence, higher = more signal.
Assay [9] in a line: basal MM1S mitochondrial membrane potential changes, profiling panel, cell-based, JC-1 fluorescence, 24 h, 100 nL compound (AID 1170). Note: test concentration not given here. To be noted: higher = more signal.
Assay [10] can be described thus: A549 lung cancer cell viability effects, profiling panel, resazurin fluorescence, 24 h, PK04 Diversity Set (AID 1171). Note: test concentration not given here. To be noted: higher = more signal, called active from +8 up or from −8 down.
Assay [11] in a line: HepG2 liver cancer cell viability effects, profiling panel, resazurin fluorescence, 24 h, PK04 Diversity Set (AID 1172). Note: test concentration not given here. The settings on record: higher = more signal. In general terms: The colour change of resazurin is a common sign of viable cells or microbes.
A short description of assay [12]: basal S. cerevisiae growth modulation, no modifier, primary screen, OD600, strain BY4716, 24 h, basal condition (AID 1173). To be noted: OD600, 24 h, higher = more signal, called active from +8 up or from −8 down.
The nature of assay [13]: MM1S myeloma cell viability, profiling panel, resazurin fluorescence, basal, 24 h, PK04 Diversity Set (AID 1174).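 Note: MM1S multiple myeloma cell line; test concentration not given here.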 The settings on record: higher = more signal, called active from +8 up or from −8 down.
Assay [14] concerns the target Dihydroorotate dehydrogenase (quinone), mitochondrial (Plasmodium falciparum (isolate 3D7)) (UniProt Q08210). Description: PfDHODH enzyme inhibitors, primary screen, biochemical, C-terminal His tag, absorbance 600 nm (AID 1175).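 Note: recombinant parasite enzyme with a five histidine tag at its C terminus; test concentration not given here.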 The settings on record: DCIP absorbance 600 nm, higher = more signal, called active from +8 up or from −8 down.
Assay [15] can be described thus: P. aeruginosa biofilm formation inhibitors, primary screen, strain PAO1, LB-PBS medium, absorbance 600 nm (AID 1176). Note: test concentration not given here. The settings on record: P. aeruginosa PAO1 growth/biofilm, A600, 12 h; higher = more signal.
Assay [16] in a line: S. cerevisiae RM11-1a growth modifiers, primary screen, strain RM11-1a, OD600, basal, 24 h (AID 1177).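 Note: cultures grown under basal conditions with no added stressor; test concentration not given here.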 To be noted: OD600, 24 h, higher = more signal, called active from +8 up or from −8 down.
Assay [17] is described as follows: E. coli acrAB mutant growth effects, primary screen, E. coli filamentation inducers, strain DRC39, OD650, 24 h (AID 1178).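 Note: growth measured as culture turbidity by optical density at 650 nm; test concentration not given here.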 The settings on record: higher = more signal, called active from +8 up or from −8 down.
Assay [18] can be described thus: E. coli acrAB mutant growth effects, primary screen, E. coli filamentation inducers, strain DRC39, OD650, 48 h (AID 1179).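 Note: screen aims at cell division blockers that make cells filament.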 The settings on record: E. coli DRC39 delta-acrAB growth, higher = more signal, called active from +8 up or from −8 down.
A short description of assay [19]: RPMI8226 myeloma cell viability, profiling panel, resazurin fluorescence, basal, 24 h, PK04 Diversity Set (AID 1180).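 Note: RPMI8826 multiple myeloma cell line at 5000 cells per well; test concentration not given here.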 The settings on record: higher = more signal.
Assay [20] addresses E3 ubiquitin-protein ligase XIAP (Homo sapiens) (UniProt P98170). Briefly: XIAP binders, primary screen, biophysical, small-molecule microarray, fluorescence 635 nm (AID 1181).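 Note: score merges 667 nm emission and signal to noise over triplicate slides.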 The settings on record: small-molecule microarray binding, higher = more signal.

Each structure is given as a SMILES string. Activity calls are given as the source filed them. Unless noted, the rule behind the calls is not given here.

Sequence of E3 ubiquitin-protein ligase XIAP (Homo sapiens) (P98170 whole entry, looked up): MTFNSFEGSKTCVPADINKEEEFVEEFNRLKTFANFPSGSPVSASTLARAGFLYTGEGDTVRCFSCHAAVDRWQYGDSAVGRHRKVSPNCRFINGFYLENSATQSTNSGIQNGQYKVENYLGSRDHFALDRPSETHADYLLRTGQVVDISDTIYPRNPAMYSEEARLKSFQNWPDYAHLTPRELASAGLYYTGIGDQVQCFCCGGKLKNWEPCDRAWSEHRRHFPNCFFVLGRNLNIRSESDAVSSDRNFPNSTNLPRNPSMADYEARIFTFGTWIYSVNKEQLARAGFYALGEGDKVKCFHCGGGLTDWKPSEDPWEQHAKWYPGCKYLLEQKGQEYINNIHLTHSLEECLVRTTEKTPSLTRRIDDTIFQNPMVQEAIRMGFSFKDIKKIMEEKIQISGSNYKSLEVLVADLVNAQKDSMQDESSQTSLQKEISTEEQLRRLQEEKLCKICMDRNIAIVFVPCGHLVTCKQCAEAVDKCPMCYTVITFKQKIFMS
Sequence of Dihydroorotate dehydrogenase (quinone), mitochondrial (Plasmodium falciparum (isolate 3D7)) (Q08210 whole entry, looked up): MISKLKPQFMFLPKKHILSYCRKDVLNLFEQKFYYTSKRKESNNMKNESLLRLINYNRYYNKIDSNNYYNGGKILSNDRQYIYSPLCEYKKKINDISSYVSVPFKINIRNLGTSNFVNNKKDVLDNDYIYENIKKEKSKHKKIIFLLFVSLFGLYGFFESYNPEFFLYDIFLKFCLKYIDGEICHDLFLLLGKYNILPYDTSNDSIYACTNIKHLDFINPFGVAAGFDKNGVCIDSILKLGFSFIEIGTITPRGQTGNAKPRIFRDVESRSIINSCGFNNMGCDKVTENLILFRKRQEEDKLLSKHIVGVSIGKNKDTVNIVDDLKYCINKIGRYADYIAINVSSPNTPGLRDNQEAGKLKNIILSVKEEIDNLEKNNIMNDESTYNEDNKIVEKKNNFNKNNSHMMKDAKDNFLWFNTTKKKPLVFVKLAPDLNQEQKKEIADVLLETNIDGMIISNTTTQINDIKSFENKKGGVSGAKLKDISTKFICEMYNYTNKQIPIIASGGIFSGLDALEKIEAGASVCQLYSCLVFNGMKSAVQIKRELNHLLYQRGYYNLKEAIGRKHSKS

With `C=C(CCCC)/C(=C/C[C@H](OC(C)=O)c1ccccc1OCCO)c1cc(C(=O)OC)ccc1OC`, the z-score in assay [1] is 0.379; in assay [2] it was 1.66; in assay [3], -0.418; in assay [4], -1.36; in [5] it was -1.93; in [6] it was 2.79. For the same compound, the z-score in [7] is 0.63 (inactive); in assay [8], 0.275; in [9], 0.0208; in assay [10] it was 0.423 (inactive); in assay [11], -0.0696; in assay [12], -0.863 (inactive). Also, the z-score in assay [13] is 0.911 (inactive); in assay [15] it was -0.824 (inactive); in [16] it was -0.0572 (inactive); in [17], 0.427 (inactive); in assay [18], 0.257 (inactive); in assay [19] it was 0.682. The composite z-score in assay [14] is -2.1 (inactive); in [20], -0.28.

With `COC(=O)[C@H](Cc1ccccc1)N[C@@H](/C=C/C1CC1)[C@H](O)Cc1ccccc1`, the z-score in [1] is 0.168; in [2], -0.0648; in assay [3], -0.438; in [4], -0.608; in [5], -0.507; in assay [6], -0.908. The z-score in [7] is -0.124 (inactive); in assay [8] it was -1.17; in assay [9] it was -0.594; in assay [10], 0.778 (inactive); in assay [11], 0.717; in [12], -2.78 (inactive). Besides, the z-score in [13] is 0.488 (inactive); in assay [15], 0.0117 (inactive); in assay [16], 0.584 (inactive); in assay [17], -0.053 (inactive); in assay [18] it was -0.181 (inactive); in [19], 0.484. The composite z-score in assay [14] was 0.342 (inactive); in assay [20] it was -0.0559.

In the case of `O=C(NCCN1CCOCC1)C1N=C(c2ccc(OCCCO)cc2)N(c2ccccc2)O1` (stereo not given), the z-score in [1] was 0.264; in assay [2] it was -0.126; in assay [3], 0.291; in assay [4] it was 0.66; in assay [5] it was -0.425; in [6], 0.0176. The z-score in assay [7] is 0.653 (inactive); in assay [8] it was -1.28; in [9] it was 1.27; in [10], 0.712 (inactive); in assay [11], -0.154; in [12] it was 0.554 (inactive). The z-score was 0.602 (inactive) in assay [13]; -0.978 (inactive) in [15]; -0.377 (inactive) in assay [16]; 0.149 (inactive) in [17]; 0.116 (inactive) in assay [18]; 0.385 in [19]. Also, the composite z-score is 0.301 (inactive) in [14] and 0.172 in assay [20].

For the compound `COc1ccc(CCNC(=O)[C@@]2(C)c3ccccc3C(=O)N(C(C)C)[C@H]2c2ccc(CO)cc2)cc1`, the z-score in assay [1] is 0.133; in [2] it was -0.103; in [3] it was 0.779; in assay [4], -1.35; in assay [5], -0.974; in [6] it was 2.6. The z-score was 0.169 (inactive) in [7]; -0.0396 in [8]; -0.03 in [9]; -0.0933 (inactive) in [10]; -0.848 in [11]; -0.51 (inactive) in [12]. Also, the z-score is 0.0132 (inactive) in assay [13]; -0.149 (inactive) in assay [15]; -0.54 (inactive) in assay [16]; -0.166 (inactive) in assay [17]; 0.0299 (inactive) in assay [18]; 0.332 in assay [19]. For the same compound, the composite z-score in [14] was 0.12 (inactive); in assay [20], -0.252.

As to `COC(=O)[C@@]1(Cc2ccc(OC)cc2)[C@H]2c3cc(C(=O)N(C)C)n(C)c3C[C@H]2CN1C(=O)c1ccccc1`, the z-score in [1] is -1.37; in [2], 0.288; in assay [3] it was -1.7; in assay [4], -2.27; in assay [5], -2.47; in assay [6], 2.66. Besides, the z-score is -0.536 (inactive) in [7]; -0.701 in [8]; -1.17 in [9]; -0.482 (inactive) in [10]; -0.105 in assay [11]; 1.3 (inactive) in assay [12]. Besides, the z-score in assay [13] was -2.26 (inactive); in assay [15], 0.976 (inactive); in [16], 0.241 (inactive); in assay [17], -0.372 (inactive); in assay [18] it was -1.28 (inactive); in assay [19], -2.45. Also, the composite z-score was -0.342 (inactive) in assay [14] and 0.0279 in assay [20].
